From PubChem BioAssay (NCI)
Compounds without any hit were thinned out: in the full panel of roughly 79,000, 15% have a hit. Calls of active or inactive are those of the source. Cut-off read from the data, not from the text of the source: active = growth inhibition above about 70%; inactive = the rest.

Columns and labels:
[1] = NCI Yeast Anticancer Drug Screen. Data for the rad50 strain (AID 155);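 note: 0% = growth of vehicle-only cultures of the same strain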; details: S. cerevisiae rad50 strain growth inhibition; at 50.0 µM; hits give high values
How it was run: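 Vehicle-treated cultures provide the reference for the growth inhibition reported for compound-exposed, repair-deficient yeast.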

[2] = NCI Yeast Anticancer Drug Screen. Data for the mec2-1 strain (AID 157); details: S. cerevisiae mec2-1 strain, at 50.0 µM, hits give high values
How it was run: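 Cells of the genetically defined mec2-1 yeast strain are incubated with test compound. Inhibition of growth is calculated against vehicle-treated controls.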

[3] = NCI Yeast Anticancer Drug Screen. Data for the sgs1 mgt1 strain (AID 161);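 note: 0% = growth of cultures given vehicle only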; details: S. cerevisiae sgs1 mgt1 strain, at 50.0 µM, hits give high values
How it was run: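 Mutant yeast exposed to compound; growth scored against vehicle-only wells.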

[4] = NCI Yeast Anticancer Drug Screen. Data for the cln2 rad14 strain (AID 165);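 note: 0% = growth equal to vehicle treated cultures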; details: S. cerevisiae cln2 rad14 strain, at 50.0 µM, hits give high values
How it was run: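 The screen exposed genetically defined yeast (cln2 rad14) to test compounds and scored growth inhibition relative to vehicle-treated controls.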

[5] = NCI Yeast Anticancer Drug Screen. Data for the bub3 strain (AID 167); details: S. cerevisiae bub3 mutant strain, at 50.0 µM, hits give high values
How it was run: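 Mutant yeast screening strain plus compound; vehicle-treated cultures serve as the 0% inhibition reference.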

[6] = NCI Yeast Anticancer Drug Screen. Data for the mlh1 rad18 strain (AID 175); details: S. cerevisiae mlh1 rad18 strain growth inhibition; at 50.0 µM; hits give high values
How it was run: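 Compound-treated yeast growth, normalised to vehicle controls. Strain bears defined DNA repair mutations.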

Measured: growth inhibition

CCCCCCCCCCCCCCCCOCC(COP(=O)(O)OCC1OC(n2cc(CC)c(=O)[nH]c2=O)CC1O)OC(=O)CCCCCCCCCCCCCCC (stereo unspecified)
inactive: [1] -0.45% | [2] -5.55% | [3] 5.25% | [4] 3.15% | [5] -15.1% | [6] -65%

CN1C(=O)N/C(=C\c2ccc(S(=O)(=O)NN)cc2)C1=O
inactive: [1] 4.05% | [2] 9.6% | [3] 24.7% | [4] 11.7% | [5] -18.8% | [6] 39.2%

O=C1CC(N2C(=O)C3C4CCC(O4)C3C2=O)C(=O)N1 (stereo unspecified)
inactive: [1] 2.45% | [2] 18.2% | [3] 1.3% | [4] -0.6% | [5] 7.95% | [6] 6.45%

O=C1NN=C(C2CCCCC2)C12CCCCC2
inactive: [1] 8.05% | [2] -2.85% | [3] 1.3% | [4] 2.85% | [5] 5.45% | [6] -8.4%

O=C(O)c1cc(O)[nH]c(=O)c1
inactive: [1] -12% | [2] -105% | [3] -22.6% | [4] -48.5% | [5] -26% | [6] -16.2%

CC(CS(C)(=O)=O)S(=O)(=O)Cc1ccccc1 (stereo unspecified)
inactive: [1] -2.4% | [2] 6.05% | [3] 3.2% | [4] -28.8% | [5] 6.25% | [6] -0.45%

O=C(OCC(OC(=O)c1ccccc1)C(OC(=O)c1ccccc1)C(OC(=O)c1ccccc1)C(COC(=O)c1ccccc1)OC(=O)c1ccccc1)c1ccccc1 (stereo unspecified)
inactive: [1] 22.1% | [2] 10% | [3] 10.7% | [4] 5.55% | [5] -5.45% | [6] 7.65%

CCCCCCCOC(=O)C(N)c1ccccc1 (stereo unspecified)
inactive: [1] -5.2% | [2] -32.1% | [3] -22.4% | [4] 7.5% | [5] -7.6% | [6] 4.1%

N#CC(/C(=N/NC(N)=S)C(=O)Nc1cccc(Cl)c1)c1ccccc1 (stereo unspecified)
inactive: [1] -23.9% | [2] 13.8% | [3] 10.4% | [4] 18.3% | [5] 12.9% | [6] 31.2%

CC(=O)Nc1ccc(/C=N/NC(=O)COCC(=O)N/N=C/c2ccc(NC(C)=O)cc2)cc1
inactive: [1] 7.8% | [2] 11.1% | [3] 0.15% | [5] -3.2% | [6] -9.65%
active: [4] 86.3%

BrC12c3ccccc3C(Br)(c3ccccc31)c1ccccc12
inactive: [1] 5.95% | [2] 5.6% | [3] -3.15% | [4] -7.4% | [5] -5.3% | [6] 6.2%

NC(=O)c1nnc2cc(F)ccc2c1N
inactive: [1] 4.8% | [2] -3.45% | [3] 1.35% | [4] 0.4% | [5] 1.6% | [6] -1.6%

CCCCC1=CC1(C#N)[N+](=O)[O-] (stereo unspecified)
inactive: [1] 33.4% | [2] 11.5% | [3] 20.5% | [4] 21.6% | [5] 17.3% | [6] 27.8%

Cc1cccc(-n2c(-c3ccccc3)cs/c2=N\N=C2/CSC(=O)N2Cc2ccccc2)c1
inactive: [1] -2.95% | [2] -21.9% | [3] 22.8% | [4] -41.8% | [5] 2.45% | [6] -27.8%

CCOC(=O)c1cnc(NCCCNc2ncc(C(=O)OCC)c(=O)[nH]2)[nH]c1=O
inactive: [1] -2.65% | [2] 4% | [3] -2.6% | [4] -44.9% | [5] 3.8% | [6] 10.3%

COc1ccc(CC[N+]2=Cc3cc(OC)c(OC)cc3CC2)cc1OC
inactive: [1] -0.9% | [2] -2.8% | [3] 12.6% | [4] 13.3% | [5] 2.7% | [6] 15.5%

CC/C(=N\O)c1ccc2cc(Cl)c3ccccc3c2c1
inactive: [1] 21.7% | [2] 25.4% | [3] 44.5% | [4] 8.75% | [5] 54.2% | [6] 31.9%

Cn1c2c(c3ccccc31)CCN=C2C1CCCOC1=O (stereo unspecified)
inactive: [1] -27.6% | [2] -54.2% | [3] -21.1% | [4] -17.5% | [5] -9.3% | [6] -39.1%

O=C(O)c1cccc(-n2cnc3c(=O)[nH]cnc32)c1
inactive: [1] -0.25% | [2] -3.85% | [3] -5.85% | [4] -9.15% | [5] 8.6% | [6] -14.2%

COc1cc(OC)c(NC(=O)CC2SC(N)=NC2=O)cc1Cl (stereo unspecified)
inactive: [1] 9.75% | [2] 6.85% | [3] 20.2% | [4] 11% | [5] 25.4% | [6] 20.6%

CCOC(=O)C1CSC(N)=N1 (stereo unspecified)
inactive: [1] 4.45% | [2] -38.9% | [3] -11.8% | [4] -29.4% | [5] 5.65% | [6] -7.8%

Cc1ccc2nc(N)nc(N)c2c1
inactive: [1] -12.9% | [2] 7.15% | [3] -8.4% | [4] 3.25% | [5] -10.6% | [6] -3.8%

CCCCOC(=O)c1ccc(NC(=O)CCCN(CC)CC)cc1
inactive: [1] 5.5% | [2] -2.3% | [3] 0.85% | [4] 13.2% | [5] 14.4% | [6] -5%

O=C(NC1CCCCC1)Oc1ccc[nH]c1=O
inactive: [1] -14.8% | [2] -16.8% | [3] -13.6% | [4] -26.9% | [5] 2.25% | [6] -1.25%

CC(C)(C)C1=NNC(c2ccccc2)C1 (stereo unspecified)
inactive: [1] 5.25% | [2] -3.75% | [3] -14.7% | [4] 5.5% | [5] -1.25% | [6] 12.6%

CCCC(CC)C(=O)NC(N)=O (stereo unspecified)
inactive: [1] -7.2% | [2] -5.9% | [3] -7.8% | [4] -8.55% | [5] -20.2% | [6] 8.7%

CSc1ncnc2nn(C3OC(CO)C(O)C3O)cc12 (stereo unspecified)
inactive: [1] 8.1% | [2] 5.85% | [3] 6.25% | [4] 8.4% | [5] -9.6% | [6] -5.4%

CC(=O)N1CCc2ccccc2C1C1NCCc2ccccc21 (stereo unspecified)
inactive: [1] 14.4% | [2] 8.95% | [3] 13.1% | [4] -0.15% | [5] 1.05% | [6] 5.9%

C[C@H](CCC(=O)NCCS(=O)(=O)O)[C@H]1CC[C@H]2[C@@H]3CC[C@@H]4C[C@H](O)CC[C@]4(C)[C@H]3CC[C@]12C
inactive: [1] 2.9% | [2] -21.1% | [3] 5.65% | [4] -9.3% | [5] -5.55% | [6] 14.8%

COc1ccc(C(=O)C(C)C(O)C(=O)O)c(O)c1C (stereo unspecified)
inactive: [1] 8.15% | [2] 14.9% | [3] -1.25% | [4] 2% | [5] -16.5% | [6] 9.15%

CC(=O)Oc1ccccc1/C=C1/C=C(c2ccccc2)OC1=O
inactive: [1] 6.4% | [2] -7.55% | [3] -0.55% | [4] -39.1% | [5] -16.8% | [6] 0.2%

Cc1ccc(C2=CSc3ccccc3N2)cc1
inactive: [1] 24.8% | [2] 38% | [3] 45.6% | [4] -13.9% | [5] 62.5% | [6] 29.2%

CC(=O)c1ccc2c(ccc3ccccc32)c1O
inactive: [1] -16.5% | [2] -11.6% | [3] -3.65% | [4] -8.8% | [5] -2.45% | [6] 0.7%

CSc1nc2c(nc(N)n2C2OC(CO)C(O)C(O)C2O)c(=O)n1C (stereo unspecified)
inactive: [1] 3.1% | [2] 20% | [3] 26.3% | [4] 33.9% | [5] 11.2% | [6] 39.4%

CCN(CC)Cc1cc(Nc2cc(C)nc(/N=C(\N)Nc3cc(Cl)cc(Cl)c3)n2)ccc1O
active: [1] 95.2% | [3] 97.2% | [6] 91.1%
inactive: [2] 69.2% | [4] 10.2% | [5] 7.95%

O=C1CCCCc2cccc(O)c21
inactive: [1] 2% | [2] -3.85% | [3] -1.95% | [4] 24.3% | [5] 2.4% | [6] 2.1%

O=C1c2ccccc2C2(O)Nc3c(ccc4ccccc34)C12O (stereo unspecified)
inactive: [1] 2% | [2] -3.3% | [3] 10.6% | [4] -3.8% | [5] -16.9% | [6] 15.4%

COc1nc(OC)c2cnn(-c3ccc(Cl)cc3)c2n1
inactive: [1] -10.5% | [2] -4.6% | [3] -6.45% | [4] -3% | [5] 3.7% | [6] -7.35%

COc1ccc(C(=O)Cc2nc3nnc(N)n3nc2CC(=O)c2ccc(OC)cc2)cc1
inactive: [1] -9.35% | [2] 2.1% | [3] -0.75% | [4] -0.75% | [5] 16.4% | [6] 15.7%

Cc1cc2c(c(N)c1C)C(=O)c1ccccc1C2=O
inactive: [1] 18.4% | [2] 11.4% | [3] 31.7% | [4] 10.9% | [5] 26.2% | [6] 6.7%

COc1cc(C(=O)C/C(CCC(=O)Nc2ccc(Cl)cc2Cl)=N/Nc2nnc(C)n2N)ccc1O
inactive: [1] -19.6% | [2] -4.2% | [3] -25.6% | [4] 13.4% | [5] 7.1% | [6] -5.05%
